Laboratory results reported in PubChem BioAssay (NCI).
Values joined by “and” are separate entries in the source; they are usually repeats but may differ in a detail not shown here. Equal values may be shown once. The panel holds about 79,000 compounds, 15% with a hit somewhere; the sample as a whole holds those more often. More than one record can exist for a structure, and the calls need not agree. Active and inactive are the calls of the source. Cut-off read from the data, not from the text of the source: active = growth inhibition above about 70%; inactive = the rest.

Assay: NCI Yeast Anticancer Drug Screen. Data for the bub3 strain (AID 167)
Details: S. cerevisiae bub3 mutant strain, stronger effect = higher value
Experimental: Growth inhibition of yeast strains with defined genetic alterations is measured as a screen for potential anti-cancer activity. Selected strains with alterations in DNA damage repair or cell cycle control were exposed to compounds and growth inhibition was measured relative to vehicle treated controls. The strain used in this assay is bub3

[1] = at 5.0 µM (retest, dose inferred, filed as 0.5)
[2] = at 50.0 µM (retest, dose inferred, filed as 5.0)

Measured: growth inhibition

O=S(=O)(O)c1ccc(Cl)cc1.[Cd]
inactive: at 1.2 µM -8% | at 3.7 µM 8% | [1] -6% | at 11.0 µM 6% | at 33.0 µM 19% | [2] 27% | at 50.0 µM 2.7% | at 100.0 µM 30%

COc1cccc2c1C(=O)c1c(O)c3c(c(O)c1C2=O)C[C@@](O)(C(C)=O)C[C@@H]3OC1CC(N)C(OC2CC(O)C(O)C(C)O2)C(C)O1 (some centres undefined)
inactive: at 1.2 µM -30% | at 3.7 µM -26% | [1] 4% | at 11.0 µM -31% | at 33.0 µM -23% | [2] 37% | at 50.0 µM 42.4% | at 100.0 µM -6%

COc1cc(C2c3cc4c(cc3[C@@H](Nc3ccc(N)cc3)C3COC(=O)[C@H]23)OCO4)cc(OC)c1O (some centres undefined)
inactive: at 1.2 µM -33% | at 3.7 µM 55% | [1] 22%
active: at 11.0 µM 92% | at 33.0 µM 85% | [2] 93% | at 50.0 µM 84.8% | at 100.0 µM 85%

CC1CCC2(NC1)OC1CC3C4CCC5CC(OC6OC(CO)C(OC7OC(CO)C(O)C(OC8OCC(O)C(O)C8O)C7OC7OC(CO)C(O)C(O)C7O)C(O)C6O)CCC5(C)C4CCC3(C)C1C2C (centres undefined)
active: [2] 74%
inactive: at 1.2 µM 0% | at 3.7 µM -19% | [1] 10% | at 11.0 µM -27% | at 33.0 µM -10% | at 50.0 µM 11.1% | at 100.0 µM 45%

ClCCCCCl
inactive: [1] 4% | [2] 0% | at 50.0 µM -17.6%

COC1=C(N2CC2)C(=O)C(OC)=C(N2CC2)C1=O
inactive: [1] 49%
active: [2] 98% | at 50.0 µM 97.1%

O=C1C=CC(=O)c2c(O)ccc(O)c21
99% (active) and 11% (inactive): [1]
active: [2] 80% and 93% | at 50.0 µM 89.6% and 79.1%

O=C1C=C(Cl)C(=O)C=C1Cl
active: [2] 99% | at 50.0 µM 99.3%
inactive: [1] 5%
